Holding throughout (test): NCI-60 one-dose screen, 48 h (100 = growth as untreated, 0 = no growth, -100 = all killed)
For assay [1], the system named is DU-145 prostate. Particulars: 10 µM unless noted.
In assay [2] the test system is K-562 leukemia. Particulars: 10 µM unless noted.
Assay [3] deals with MALME-3M melanoma. Particulars: 10 µM unless noted.
The subject of assay [4] is MDA-MB-231 breast. Particulars: 10 µM unless noted.
Assay [5] relates to RXF 393 renal. Particulars: 10 µM unless noted.
The test system of assay [6] is SF-268 CNS. Particulars: 10 µM unless noted.
For assay [7], the system named is SF-295 CNS. Particulars: 10 µM unless noted.
For assay [8], the system named is SF-539 CNS. Particulars: 10 µM unless noted.
Assay [9] has as its system UACC-257 melanoma. Particulars: 10 µM unless noted.
Assay [10] relates to M14 melanoma. Particulars: 10 µM unless noted.
In assay [11] the test system is HCT-15 colon. Particulars: 10 µM unless noted.
Assay [12] concerns HT29 colon. Particulars: 10 µM unless noted.
Assay [13] relates to SNB-75 CNS. Particulars: 10 µM unless noted.
Assay [14] relates to U251 CNS. Particulars: 10 µM unless noted.
In assay [15] the test system is PC-3 prostate. Particulars: 10 µM unless noted.
Assay [16] has as its system SK-MEL-5 melanoma. Particulars: 10 µM unless noted.
In assay [17] the test system is UACC-62 melanoma. Particulars: 10 µM unless noted.
Assay [18] deals with LOX IMVI melanoma. Particulars: 10 µM.
Assay [19] concerns SK-MEL-28 melanoma. Particulars: 10 µM unless noted.
Assay [20] has as its system SNB-19 CNS. Particulars: 10 µM unless noted.

About 83,000 compounds went through this panel and 20% of them were active in at least one assay; those are over-represented in the sample as a whole.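 A percent growth of 40 corresponds to 60% growth inhibition; 0 means no net growth; -100 means all cells died. Active threshold: below 10.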 Unmarked numbers belong to inactive results. The source made the active and inactive calls.

Experimental findings from PubChem BioAssay (NCI) are described below.

In the case of `CCCCCCCCc1ccc(C(=O)Nc2ccc(C)cc2C(=O)O)cc1C`, the growth in [1] was 105%; in [2] it was 71.2%; in assay [3], 96.5%; in assay [4], 98.1%; in assay [5], 109%; in [6], 99.9%. Also, the growth in [7] was 73.6%; in assay [8], 99.1%; in assay [9], 95%; in assay [10], 99.9%; in [11] it was 94%; in [12], 108%. Further, the growth is 92.4% in [13]; 88.1% in assay [14]; 84.2% in assay [15]; 94.3% in assay [16]; 91.3% in assay [17]; 101% in [18]. For the same molecule, in assay [19], the growth was 109%.
`CC(C)CSc1nc(NCCc2c[nH]c3ccccc23)c(C#N)c(-c2ccc(Cl)cc2)n1`: the growth in [1] was 67.1%; in [2] it was 13.6%; in assay [3], 81.9%; in assay [4], 48.2%; in [5], 31%; in assay [6], 55%. For the same molecule, the growth was 66.4% in assay [7]; 60.9% in assay [8]; 85.8% in [9]; 67.6% in [10]; 29.8% in assay [11]; 15.1% in [12]. For the same molecule, the growth in assay [13] was 77.3%; in assay [14] it was 23.8%; in assay [15], 23.1%; in [16], 30%; in assay [17] it was 74.1%; in assay [18] it was 22.5%. Also, the growth in assay [19] was 72.1%.
On to `O=C(Cn1c2c(sc1=O)[C@H]1[C@@H](O)[C@@H](O)[C@H](O)[C@@H]1CS2)N1CCOCC1`, for which the growth in assay [1] is 112%; in assay [2] it was 106%; in assay [3] it was 98.8%; in assay [4], 106%; in [5] it was 117%; in [6], 97.7%. For the same molecule, the growth in assay [7] is 105%; in [8], 96.8%; in assay [9], 110%; in assay [10] it was 112%; in [11], 107%; in assay [12] it was 106%. Also, the growth in [13] is 82.3%; in assay [20], 103%; in assay [14], 99.2%; in [16], 102%; in assay [17], 101%; in assay [19], 107%.
As for `Cc1ccc(C(=O)CSc2nc3ccc(F)cc3c(=O)n2-c2ccc(Cl)cc2)cc1`, the growth in assay [1] is 50.4%; in assay [2], 88.8%; in assay [3] it was 39.6%; in assay [4], 13.7%; in [5], -10.6% (active); in [6], 28.9%. Also, the growth is 4.69% (active) in [7]; 2.03% (active) in assay [8]; 70.4% in assay [9]; 56.5% in [10]; 59.2% in [11]; 49.9% in assay [12]. The growth was -19.4% (active) in assay [13]; 19.6% in assay [14]; 25.9% in assay [15]; 68.1% in [16]; 71.4% in assay [17]; 60.7% in assay [18]. Also, in assay [19], the growth is 77.2%.
Turning to `COc1ccc(N2N=C(c3ccc4c(c3)OCO4)CC2c2cccc(NC(=O)CCNS(=O)(=O)c3ccc(Cl)cc3)c2)cc1` (stereo unspecified), the growth in assay [1] was 39.7%; in [2], 9.67% (active); in [3], 18.7%; in assay [4], -5.89% (active); in [5], 4.88% (active); in assay [6] it was 32.8%. Moreover, the growth was 10.7% in [7]; 38.2% in assay [8]; 49.2% in assay [9]; 29.5% in assay [10]; 33% in [11]; 17.1% in assay [12]. The growth is 49.4% in assay [13]; 29.5% in [14]; 16.5% in assay [15]; 24.2% in [16]; 39.5% in assay [17]; 23.3% in assay [18].
Regarding `CC(C)Sc1nc(NCCc2c[nH]c3ccccc23)c(C#N)c(-c2ccccc2)n1`, the growth in assay [1] is 42.5%; in assay [2] it was 8.87% (active); in assay [3] it was 55.8%; in [4] it was -17.3% (active); in assay [5], -27.6% (active); in assay [6], 45%. The growth was -14.3% (active) in [7]; 40.8% in [8]; 86.4% in assay [9]; 42.7% in [10]; -19.9% (active) in [11]; -30.6% (active) in [12]. For the same molecule, the growth in assay [13] was 60.6%; in assay [14], 15.5%; in assay [15] it was 12.6%; in [16], -6.58% (active); in assay [17], 79.4%; in assay [18], -68.7% (active). The growth in assay [19] was 81.5%.
As to `Clc1ccc(-c2ccc(OCCCN3CCN(c4ccncc4)CC3)cc2)cc1`, the growth in assay [1] was 69.1%; in [2] it was -45.6% (active); in [3], 84.2%; in assay [4] it was 33.1%; in assay [5], 15.3%; in assay [6], 75.9%. Moreover, the growth was 40.6% in [7]; 30% in assay [8]; 90.2% in assay [9]; -54.6% (active) in assay [10]; -66% (active) in assay [11]; -30.6% (active) in assay [12]. For the same molecule, the growth in assay [13] was 83.6%; in assay [14], 35.7%; in assay [15], 24.6%; in assay [16] it was 13.7%; in [17], 74%; in assay [18], -89.8% (active). Besides, the growth in assay [19] was 90.1%.
